This is an account of results in PubChem BioAssay (Tox21).

Where “and” joins values, the source holds several entries; their conditions need not be identical. Equal values may be shown once. Results filed as inconclusive are left out. Entries that show only a call come without a potency. Some structures have more than one record in an assay (separate samples or runs), and their calls can disagree. Calls of active or inactive are those of the source. Unless noted, calls come from the whole dose curve; as a rule, active = well fitted curve in the direction sought with a large enough effect in the repeat runs; inconclusive = weak or mixed curves; inactive = no such curve, though single readings can be large; an effect the other way counts as inactive or inconclusive.

System in one assay: not listed separately
Kind of assay: qHTS assay to identify small molecule antagonists of the androgen receptor (AR) signaling pathway - cell viability counter screen (AID 743033; note: nearly all actives have a fitted effect of over 45% in size; note: potency is the fitted concentration of half-maximal effect). To be noted: AR-bla HEK293 viability, CellTiter-Glo luminescence, 16 h; series mostly up to 58.5 µM.
As to `[P]#[In]`, the Potency result is “inactive”.
Still for that read-out and setting: next, `C[C@]12C=CC(=O)C=C1CC[C@@H]1[C@@H]2CC[C@@]2(C)[C@H]1CC[C@]2(C)O`: “inactive”; `O=S1(=O)OCCO1`: “inactive”; `Cl/C=C/CCl`: “inactive”.
Same read-out and setting: next, `C=C1CC[C@@]2(O)[C@H]3Cc4ccc(O)c5c4[C@@]2(CCN3CC2CC2)[C@H]1O5`: “inactive”; `CC[C@@H](CO)NC(=O)[C@@H]1C=C2c3cccc4c3c(cn4C)C[C@H]2N(C)C1`: “inactive”.
`C=CCN1CC[C@]23CCCC[C@H]2[C@H]1Cc1ccc(O)cc13`: the Potency entry was “inactive”.
The same measure, in the same setting: as for `CC(C)(O)C(Cl)(Cl)Cl`, the entry is “inactive”; as for `OP(O)c1ccccc1`, “inactive”; as for `NCCOS(=O)(=O)O`, “inactive”.
As for `CCOC(=O)NC(C)(C)Cc1ccc(Cl)cc1`, the Potency result was “inactive”.
On the same count and under the same terms, as for `CCCCCCCCSC(=O)Oc1cc(Cl)nnc1-c1ccccc1`, the entry is “inactive”.
Same read-out and setting: next, `ClC1=C(Cl)C2(Cl)C(CBr)CC1(Cl)C2(Cl)Cl` (stereo unspecified): “inactive”; `O=C1C2CC=CCC2C(=O)N1SC(Cl)(Cl)Cl` (stereo unspecified): “inactive and 3.41 µM (active)”.
Turning to `CCN(CC)C1CCCCC1`, the Potency result is “inactive”.
Same read-out and setting: next, `CC(Cc1ccccc1)NCCn1cnc2c1c(=O)n(C)c(=O)n2C` (stereo unspecified): “inactive”.
Take `O=P(O)(O)c1ccccc1`: the Potency entry was “inactive”.
Take `O=C(Cl)/C=C/C(=O)Cl`: the Potency entry is “inactive”.
Still for that read-out and setting: next, `O=c1[nH]oc2c1CCNC2`: “inactive”; `C=C(C)[C@H]1CN[C@H](C(=O)O)[C@H]1CC(=O)O`: “inactive”; `CCNc1nc(Cl)nc(NC(C)(C)C)n1`: “inactive”.
On the same count and under the same terms, as for `CC(C)(C)C(=O)C(Cl)Cl`, the entry is “inactive”; as for `CCCCS(=O)(=O)Cl`, “inactive”.
`OCC(Cl)CCl` (stereo unspecified): the Potency result was “inactive”.
On the same count and under the same terms, next, `CCCOC(=O)Cc1ccc(OCC(=O)N(CC)CC)c(OC)c1`: “inactive”; `CCC(=O)OC1(c2ccccc2)CCN(C)CC1`: “inactive”.
Same read-out and setting: next, `CCOC(=O)c1ncn2c1CN(C)C(=O)c1c(I)cccc1-2`: “inactive”; `CC1=C2[C@H]3OC(=O)[C@@H](C)[C@@H]3CC[C@@]2(C)C=CC1=O`: “inactive”.
Take `CCNc1nc(NCC)nc(SC)n1`: the Potency entry is “inactive”.
Same read-out and setting: next, `CNC(=O)Oc1cc(C)c(N(C)C)c(C)c1`: “inactive”; `CC(C)(C)c1cc(O)ccc1O`: “inactive and 26.8 µM (active)”.
In the case of `C[C@@H](N)[C@@H](O)c1ccccc1`, the Potency result is “inactive”.
The same measure, in the same setting: next, `CC(C)(N)Cc1ccc(Cl)cc1`: “inactive”; `O=C(NC(=O)c1c(F)cccc1F)Nc1cc(Cl)c(F)c(Cl)c1F`: “inactive”; `CC(C)(C1CCC(O)CC1)C1CCC(O)CC1` (stereo unspecified): “inactive”.
Still for that read-out and setting: next, `CON(C)C(=O)Nc1ccc(Br)c(Cl)c1`: “inactive”; `N=C(N)[Se]`: “inactive”.
Same read-out and setting: as for `NNCc1ccccc1`, the entry is “inactive”.

For the next assay, the target named is Androgen receptor (Homo sapiens) (UniProt P10275). Kind of assay: qHTS assay to identify small molecule antagonists of the androgen receptor (AR) signaling pathway (AID 743035; active = well fitted inhibition curve with a large enough effect in the signal ratio in the repeat runs, not every such curve was filed as active; the % refers to the signal ratio; note: potency is the fitted concentration of half-maximal effect). To be noted: HEK293 AR-UAS-bla, R1881-stimulated, beta-lactamase FRET, 16 h; series mostly up to 58.5 µM. The method, boiled down: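 Beta-lactamase FRET read (2 h RT incubation with LiveBLAzer B/G) following 16 h of compound plus R1881 treatment of AR-UAS-bla HEK293 cells, which had been pre-incubated 4 h at 37C.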
Chain of Androgen receptor (Homo sapiens) (P10275 whole entry, looked up): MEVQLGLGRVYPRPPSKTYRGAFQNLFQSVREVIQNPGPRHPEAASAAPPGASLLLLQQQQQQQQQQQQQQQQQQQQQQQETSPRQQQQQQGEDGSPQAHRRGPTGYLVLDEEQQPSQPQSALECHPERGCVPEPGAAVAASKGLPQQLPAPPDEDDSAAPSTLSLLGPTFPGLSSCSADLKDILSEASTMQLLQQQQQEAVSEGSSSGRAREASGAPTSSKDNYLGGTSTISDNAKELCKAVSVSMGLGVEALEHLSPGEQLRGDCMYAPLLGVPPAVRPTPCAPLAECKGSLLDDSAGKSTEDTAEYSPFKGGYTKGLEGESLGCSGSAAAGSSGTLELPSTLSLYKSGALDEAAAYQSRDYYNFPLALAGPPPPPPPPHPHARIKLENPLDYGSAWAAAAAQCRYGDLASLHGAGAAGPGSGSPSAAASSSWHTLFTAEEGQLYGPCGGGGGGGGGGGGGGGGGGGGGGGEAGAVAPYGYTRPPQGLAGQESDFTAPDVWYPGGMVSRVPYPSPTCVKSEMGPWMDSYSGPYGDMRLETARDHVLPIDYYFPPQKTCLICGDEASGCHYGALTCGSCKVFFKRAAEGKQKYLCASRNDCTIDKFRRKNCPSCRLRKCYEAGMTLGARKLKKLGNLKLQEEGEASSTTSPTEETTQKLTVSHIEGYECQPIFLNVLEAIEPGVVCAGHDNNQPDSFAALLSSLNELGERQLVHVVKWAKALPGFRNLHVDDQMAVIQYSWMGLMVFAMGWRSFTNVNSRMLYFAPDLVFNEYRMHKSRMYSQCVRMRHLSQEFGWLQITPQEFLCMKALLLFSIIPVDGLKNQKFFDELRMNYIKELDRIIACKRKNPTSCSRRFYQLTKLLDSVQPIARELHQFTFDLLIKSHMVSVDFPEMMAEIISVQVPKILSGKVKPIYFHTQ
For orientation: In qHTS, concentration-response curves come from the screen itself.
Turning to `O=S1(=O)OCCO1`, the Potency result is “inactive”.
Still for that read-out and setting: as for `OP(O)c1ccccc1`, the entry is “inactive”; as for `CCOC(=O)NC(C)(C)Cc1ccc(Cl)cc1`, “inactive”.
Still for that read-out and setting: as for `CCN(CC)C1CCCCC1`, the entry is “inactive”; as for `CCOC1Oc2ccc(OS(C)(=O)=O)cc2C1(C)C` (stereo unspecified), 43.3 µM (active).

The target is the same in another assay. Put plainly: qHTS assay to identify small molecule agonists of the androgen receptor (AR) signaling pathway (AID 743036; active = well fitted activation curve with a large enough effect in the signal ratio in the repeat runs, with a control signal flat, not every such curve was filed as active; the % refers to the signal ratio). To be noted: HEK293 AR-UAS-bla GripTite, beta-lactamase FRET ratio, 16 h; series mostly up to 62.4 µM. The gist of the method: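 Following a 4 h settling period, AR-UAS-bla HEK293 cells were dosed with compounds for 16 h at 37C. A 2 h room-temperature incubation with LiveBLAzer B/G FRET substrate preceded the fluorescence measurement.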
With `O=S1(=O)OCCO1`, the outcome was inactive.
`OP(O)c1ccccc1`: the outcome was inactive.
Same read-out and setting: next, `CC[C@@H](CO)NC(=O)[C@@H]1C=C2c3cccc4[nH]cc(c34)C[C@H]2N(C)C1`: “inactive”; `CCOC(=O)NC(C)(C)Cc1ccc(Cl)cc1`: “inactive”; `CCN(CC)C1CCCCC1`: “inactive”.
Consider `O=C(Cl)/C=C/C(=O)Cl`, for which the result was inactive.
Same read-out and setting: next, `CCNc1nc(Cl)nc(NC(C)(C)C)n1`: “inactive”; `CCOC1Oc2ccc(OS(C)(=O)=O)cc2C1(C)C` (stereo unspecified): “inactive”.

The target is the same in a further assay. Put plainly: qHTS assay to identify small molecule agonists of the androgen receptor (AR) signaling pathway using the MDA cell line (AID 743040; note: nearly all actives have a fitted effect of over 20% in size). Conditions: MDA-kb2 AR-luc cells, MMTV luciferase, 16 h, stronger effect = higher value; series mostly up to 70.3 µM. The gist of the method:
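After a 5 h incubation at 37C and 0% CO2, MDA-kb2 reporter cells were dosed with compounds in DMSO and kept 16 h under the same conditions. Luciferase activity was then read as luminescence with ONE-Glo.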
With `O=S1(=O)OCCO1`, the call was inactive.
On the same count and under the same terms, as for `OP(O)c1ccccc1`, the entry is “inactive”; as for `CC[C@@H](CO)NC(=O)[C@@H]1C=C2c3cccc4[nH]cc(c34)C[C@H]2N(C)C1`, “inactive”; as for `CCOC(=O)NC(C)(C)Cc1ccc(Cl)cc1`, “inactive”.
Same read-out and setting: next, `CCN(CC)C1CCCCC1`: “inactive”; `O=C(Cl)/C=C/C(=O)Cl`: “inactive”.
The same measure, in the same setting: as for `CCNc1nc(Cl)nc(NC(C)(C)C)n1`, the entry is “inactive”; as for `CCOC1Oc2ccc(OS(C)(=O)=O)cc2C1(C)C` (stereo unspecified), “inactive”.

System in a further assay: not listed separately
Kind of assay: qHTS assay to identify small molecule antagonists of the androgen receptor (AR) signaling pathway using the MDA cell line - cell viability counter screen (AID 743041; note: nearly all actives have a fitted effect of over 45% in size). To be noted: MDA-kb2 viability, CellTiter-Fluor, 16 h, cells co-treated with R1881 androgen agonist; series mostly up to 70.3 µM. The gist of the method:
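R1881-driven MDA-kb2 AR-luc cells, 3,000/well, were dosed with library compounds for 16 h; cell health came from CellTiter-Fluor fluorescence in the reporter wells.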
Consider `[P]#[In]`, for which the Potency result is “inactive”.
Same read-out and setting: next, `C[C@]12C=CC(=O)C=C1CC[C@@H]1[C@@H]2CC[C@@]2(C)[C@H]1CC[C@]2(C)O`: “inactive”; `O=S1(=O)OCCO1`: “inactive”; `Cl/C=C/CCl`: “inactive”.
The same measure, in the same setting: next, `C=C1CC[C@@]2(O)[C@H]3Cc4ccc(O)c5c4[C@@]2(CCN3CC2CC2)[C@H]1O5`: “inactive”.
On the same count and under the same terms, as for `CC[C@@H](CO)NC(=O)[C@@H]1C=C2c3cccc4c3c(cn4C)C[C@H]2N(C)C1`, the entry is “inactive”.
As for `CC(C)(O)C(Cl)(Cl)Cl`, the Potency result was “inactive”.
Turning to `OP(O)c1ccccc1`, the Potency entry was “inactive”.
On the same count and under the same terms, next, `NCCOS(=O)(=O)O`: “inactive”.
Still for that read-out and setting: as for `CC[C@@H](CO)NC(=O)[C@@H]1C=C2c3cccc4[nH]cc(c34)C[C@H]2N(C)C1`, the entry is “inactive”; as for `CCOC(=O)NC(C)(C)Cc1ccc(Cl)cc1`, “inactive”.
`CCCCCCCCSC(=O)Oc1cc(Cl)nnc1-c1ccccc1`: the Potency result was “inactive”.
Still for that read-out and setting: as for `ClC1=C(Cl)C2(Cl)C(CBr)CC1(Cl)C2(Cl)Cl` (stereo unspecified), the entry is “inactive”.
As for `CCN(CC)C1CCCCC1`, the Potency entry was “inactive”.
Same read-out and setting: next, `CC(Cc1ccccc1)NCCn1cnc2c1c(=O)n(C)c(=O)n2C` (stereo unspecified): “inactive”; `O=P(O)(O)c1ccccc1`: “inactive”; `O=C(Cl)/C=C/C(=O)Cl`: “inactive”.
On the same count and under the same terms, as for `O=c1[nH]oc2c1CCNC2`, the entry is “inactive”; as for `C=C(C)[C@H]1CN[C@H](C(=O)O)[C@H]1CC(=O)O`, “inactive”; as for `CCNc1nc(Cl)nc(NC(C)(C)C)n1`, “inactive”.
Regarding `CC(C)(C)C(=O)C(Cl)Cl`, the Potency entry was “inactive”.
The same measure, in the same setting: as for `CCCCS(=O)(=O)Cl`, the entry is “inactive”.
The same measure, in the same setting: next, `OCC(Cl)CCl` (stereo unspecified): “inactive”; `CCCOC(=O)Cc1ccc(OCC(=O)N(CC)CC)c(OC)c1`: “inactive”; `CCC(=O)OC1(c2ccccc2)CCN(C)CC1`: “inactive”.
For the compound `CCOC(=O)c1ncn2c1CN(C)C(=O)c1c(I)cccc1-2`, the Potency result was “inactive”.
On the same count and under the same terms, as for `CC1=C2[C@H]3OC(=O)[C@@H](C)[C@@H]3CC[C@@]2(C)C=CC1=O`, the entry is “inactive”; as for `CCNc1nc(NCC)nc(SC)n1`, “inactive”.
The same measure, in the same setting: as for `CNC(=O)Oc1cc(C)c(N(C)C)c(C)c1`, the entry is “inactive”.
Still for that read-out and setting: as for `CC(C)(C)c1cc(O)ccc1O`, the entry is “inactive”; as for `C[C@@H](N)[C@@H](O)c1ccccc1`, “inactive”.
For the compound `CC(C)(N)Cc1ccc(Cl)cc1`, the Potency entry was “inactive”.
Same read-out and setting: as for `O=C(NC(=O)c1c(F)cccc1F)Nc1cc(Cl)c(F)c(Cl)c1F`, the entry is “inactive”.
As to `CC(C)(C1CCC(O)CC1)C1CCC(O)CC1` (stereo unspecified), the Potency entry was “inactive”.
For the compound `CON(C)C(=O)Nc1ccc(Br)c(Cl)c1`, the Potency result was “inactive”.
On the same count and under the same terms, next, `N=C(N)[Se]`: “inactive”; `NNCc1ccccc1`: “inactive”.
